Measured values as given in PubChem BioAssay AID493194 (Broad Institute, 2011).
Results with a measured potency or affinity are listed apart. Inconclusive results are not listed. The source made the active and inactive calls.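 Rule for the calls: active = a valid curve of falling signal whose half-effect concentration is at most ten times the top tested dose; inconclusive = flat curve at 30 to 70% inhibition, or poor fit; inactive = signal rise, flat within 30%, or potency beyond limit.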

Target: Scavenger receptor class B member 1 (Mus musculus) (UniProt Q61009)
Sequence (Q61009 whole entry, looked up): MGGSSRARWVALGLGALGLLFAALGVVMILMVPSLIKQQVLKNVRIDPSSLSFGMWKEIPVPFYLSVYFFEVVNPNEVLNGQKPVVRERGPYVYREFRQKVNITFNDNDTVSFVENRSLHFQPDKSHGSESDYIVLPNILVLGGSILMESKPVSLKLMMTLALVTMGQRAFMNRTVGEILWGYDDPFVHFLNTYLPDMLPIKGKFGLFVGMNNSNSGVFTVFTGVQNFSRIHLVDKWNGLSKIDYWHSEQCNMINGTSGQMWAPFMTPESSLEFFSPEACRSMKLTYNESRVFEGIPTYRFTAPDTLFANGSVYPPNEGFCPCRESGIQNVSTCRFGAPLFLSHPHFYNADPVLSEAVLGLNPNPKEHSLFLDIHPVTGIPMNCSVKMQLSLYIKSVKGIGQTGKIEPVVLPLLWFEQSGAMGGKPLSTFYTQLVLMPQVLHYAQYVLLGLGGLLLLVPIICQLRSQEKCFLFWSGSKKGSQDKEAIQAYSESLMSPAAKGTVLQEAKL
Assay: mouse SR-BI DiI-HDL uptake blockers – ldlA[mSR-BI] cells, fluorescence, cherry pick, dose response (AID 493194);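 note: CHO cells lacking LDL receptor and overexpressing mouse SR-BI; cellular uptake of fluorescently labeled HDL measured as cell fluorescence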
Conditions: CHO ldlA[mSR-BI] DiI-HDL uptake fluorescence, 3 h; series mostly up to 35 µM

outcome, inactive:
CCCn1c(=O)[nH]c(=O)c2c1nc(-c1ccc(OC(F)(F)C(F)C(F)(F)F)cc1)n2CCOC (stereo not drawn)
O=C(NCN1C(=O)C2C3C=CC(C3)C2C1=O)OC1CCCCC1 (stereo not drawn)
Cc1ccc(CCNC(=O)C2CCN(C(=O)c3sccc3-n3cccc3)CC2)cc1
COc1ccc(OCC(O)Cn2c(Nc3cccc(C)c3)nc3c2c(=O)n(C)c(=O)n3C)cc1 (stereo not drawn)
O=C(CCCC(=O)N(CC(=O)NC1CCCC1)C1CCCC1)Nc1ccccn1
CCOc1ccc(NC(=O)CN2CCN(CC(=O)Nc3ccc(Cl)c(C(F)(F)F)c3)CC2)cc1
CCCCCCC(=O)Nc1nc(C)c(-c2csc(Nc3ccc(Cl)cc3)n2)s1
COc1cc(-c2nnn(Cc3ccccc3C)n2)cc(OC)c1OC
CCC1CCCCN1C(=O)CSc1nnc(-c2ccco2)o1 (stereo not drawn)
O=C1NCCOC(=O)[C@H](Cc2ccc(F)cc2)C/C=C\C[C@@H]1CC(=O)N(CCO)Cc1ccccc1
O=C(NCCn1cc(SCC(=O)N2CCOCC2)c2ccccc21)c1c(F)cccc1F
Cc1c(C(=O)N2CC3(CC(c4cccc(NC(=O)CC(c5ccccc5)c5ccccc5)c4)=NO3)C[C@@H]2C(N)=O)cc([N+](=O)[O-])cc1[N+](=O)[O-] (stereo partly drawn)
CNc1nc(-c2ccc3c(c2)CCN3C(=O)CC(C)(C)C)c(C)s1
Cc1ccc(S(=O)(=O)N2CCC(C(=O)NNC(=O)c3cccnc3)CC2)cc1
CC(C)C(C(=O)OCC(=O)c1ccc2c(c1)NC(=O)CO2)N1C(=O)c2ccccc2C1=O (stereo not drawn)
O=C(Nc1ccc(-c2csc(Nc3cccc(C(F)(F)F)c3)n2)cc1)c1cccc(C(F)(F)F)c1
COc1ccc(-c2nc(CN3CCN(c4ncnc5ccccc45)CC3)c(C)o2)c(OC)c1
Cc1ccc(-c2nn(-c3ccccc3)cc2/C=C/C(=O)OCC(=O)NC2CC2)o1
CCC(=O)Nc1ccc(Cl)c(NC(=O)c2cccc(OC)c2)c1
COc1ccc(CCNC(=O)c2ccc3c(c2)N(Cc2ccc(F)cc2)CCS3)c(OC)c1
O=C(C[C@@H]1C/C=C\C[C@H](NC(=O)OCC2c3ccccc3-c3ccccc32)C(=O)O[C@H](c2ccccc2)CNC1=O)NCCO
CCOc1ccc(NC(=O)CN2CCN(CC(=O)Nc3ccc(OC)cc3)CC2)cc1
CC1CCCCC1NC(=O)c1nn(C)c2c1CS(=O)(=O)c1ccccc1-2 (stereo not drawn)
CCOc1ccccc1NC(=O)N1C2CCCC1CC(NC(=O)C1CC1)C2 (stereo not drawn)
COc1ccc(CCn2c(C)cc(C(=O)CSc3nc(N)cc(=O)[nH]3)c2C)cc1
CCCOC1CCCN(C(=O)c2cc(COc3cncc(Cl)c3)on2)C1 (stereo not drawn)
COc1ccc(C(=O)N2CCN(c3ccc([N+](=O)[O-])c(NCCc4ccc(OC)c(OC)c4)c3)CC2)cc1
Cc1ccc(Sc2nc(-c3ccccc3)nnc2C(F)(F)F)cc1
Cc1ccc(C(=O)COc2cc(O)c3c(=O)cc(-c4ccccc4)oc3c2)cc1
COc1ccc(NC(=O)CN2CCN(CC(=O)Nc3ccc(OC)c(OC)c3)CC2)cc1
COc1ccc(C2/C=C\CN(S(=O)(=O)c3ccc(C)cc3)CC(=O)N2Cc2cccc(F)c2)cc1 (stereo not drawn)
CC(=O)Nc1nc(-c2ccccc2)nc(-c2ccccc2OC(C)=O)n1
O=S(=O)(c1ccccc1)c1cnc(-c2ccccc2)nc1N1CCCCC1
Cc1cc(N2CCN(C(=O)c3ccco3)CC2)n2ncc(-c3ccccc3)c2n1
Cc1cc(N(C)C(=O)c2ccc3c(c2)S(=O)(=O)c2cc(Cl)ccc2C3=O)c(C(F)(F)F)o1
CN(C(=O)c1ccc2c(c1)CCN2S(C)(=O)=O)c1ccccc1
CNc1cnn(-c2ccc(C)cc2)c(=O)c1Sc1ccc(C)cc1
O=C(Nc1ccc(N2CCOCC2)cc1)c1cccc(S(=O)(=O)N2CCC(Cc3ccccc3)CC2)c1
